Screening results (PubChem BioAssay)
PLAP act: PLAP enzyme activators, biochemical, luminescence, HTS; purified PLAP enzyme, luminescent substrate read-out; active compounds read high; activation fold at 20 µM; actives 1.2% (n = 96,000); AID 696, 2007; in the data active = activation fold above about 2
PostGolgi ctrl: growth inhibition of yeast control strain, primary screen, counter-screen for post-Golgi transport modulator project; efflux-deficient yeast background strain, growth absorbance A615, 16 h; inhibition, % at 10 µM; actives 5% (n = 98,000)
PostGolgi yeast: phenotypic screen on post-Golgi transport, primary screen | post-Golgi transport phenotypic cell assay | inhibition, % at 10 µM | actives 0.9% (n = 98,000);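 also: yeast cells grown in 1536-well plates; yeast grown about 18 h at 30C before absorbance read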
D1 mod: D1 CRE-luciferase signal change, two-sided – cell-based, HEK293 D1, dopamine EC30, D1 allosteric modulator project, primary screen; AID 641, 2007; B-score at 10 µM; actives 5.9% (n = 58,000); dopamine EC30 potentiation; actives deviate in either direction; D(1A) dopamine receptor (Homo sapiens), P21728;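 active = luminescence count or its row- and column-corrected plate score outside the 99.7% band of the plate's sample wells, on either side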
hDAT+cocaine: changed hDAT dopamine uptake under cocaine IC80, either direction, primary screen, cocaine antagonist project, cell-based, LLC-PK1 hDAT, [14C]-dopamine uptake, MLSMR | Sodium-dependent dopamine transporter (Homo sapiens), Q01959 | LLC-PK1 hDAT cells, [14C]-dopamine uptake with cocaine IC80; actives deviate in either direction | B-score at 10 µM | actives 1.3% (n = 110,000) | AID 449768, 2010;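 active = Z score or B-score, a plate-position-corrected score, falls beyond the plate's 99.7% confidence bounds, in either direction; inactive = both scores lie inside the 99.7% bounds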
Target sequence (Q01959 whole entry, looked up): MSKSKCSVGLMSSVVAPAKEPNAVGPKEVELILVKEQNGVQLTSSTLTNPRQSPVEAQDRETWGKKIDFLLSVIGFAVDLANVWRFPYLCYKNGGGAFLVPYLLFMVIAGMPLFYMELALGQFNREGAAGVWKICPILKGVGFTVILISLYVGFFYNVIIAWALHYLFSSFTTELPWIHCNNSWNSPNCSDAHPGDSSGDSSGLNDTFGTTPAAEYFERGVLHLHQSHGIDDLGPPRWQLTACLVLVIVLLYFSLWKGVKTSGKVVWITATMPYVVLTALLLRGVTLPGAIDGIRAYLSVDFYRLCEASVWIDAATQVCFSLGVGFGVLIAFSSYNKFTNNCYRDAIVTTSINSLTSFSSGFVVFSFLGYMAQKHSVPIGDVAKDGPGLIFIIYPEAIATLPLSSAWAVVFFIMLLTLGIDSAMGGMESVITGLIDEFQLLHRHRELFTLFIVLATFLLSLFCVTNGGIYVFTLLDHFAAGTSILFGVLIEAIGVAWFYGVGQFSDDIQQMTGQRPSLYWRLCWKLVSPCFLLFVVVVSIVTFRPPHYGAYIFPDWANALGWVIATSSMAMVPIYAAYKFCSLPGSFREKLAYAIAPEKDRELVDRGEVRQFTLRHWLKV
Cav32 inh: Cav3.2 calcium influx blockers – cell-based, Fluo-4 calcium fluorescence, FDSS, MLSMR library, primary screen; B-score at 10 µM; actives 4% (n = 100,000); Cav3.2-expressing cells; active compounds read low;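 active = single-dose well whose peak fluorescence ratio is a statistical outlier from its plate by either plate-standardised score or position-corrected B-score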
Each line names hits and unclear results; the compound was inactive in the other large screens. Rows were chosen to be rich in hits. Some 12% of all compounds tested hit in one or more screens of this group. Rule as the data show it, unless noted: active = inhibition above about 30%; inactive = the rest.

Cc1ccc(C2(C)NC(=O)N(CCOc3ccccc3)C2=O)cc1 (stereo not drawn)	Cav32 inh -3.3 (no result: D1 mod)
CCOCCCNc1nc2c(c(=O)n(C)c(=O)n2C)n1CCCc1ccccc1	PostGolgi ctrl 33
Cc1ccc(N(CC(O)Cn2c3ccccc3c3ccccc32)S(C)(=O)=O)c(C)c1 (stereo not drawn)	PostGolgi ctrl 51 (no result: D1 mod)
COC(=O)C1(c2ccccc2)NC(c2cccs2)C2C(=O)N(c3ccccc3)C(=O)C21 (stereo not drawn)	none (no result: PLAP act, PostGolgi ctrl, PostGolgi yeast, D1 mod)
CCOCCN1CCN(c2c(C)c(C)nc3cc(-c4cc(OC)cc(OC)c4)nn23)CC1	hDAT+cocaine 2.5 (no result: D1 mod)
N#CCCn1nc(-c2ccccc2)cc1-n1c(C(F)(F)F)nc2ccccc21	Cav32 inh -3.4
COc1ccc(Cn2c(CCC(=O)Nc3ccc(C)c(C)c3)nc3cccnc32)cc1	Cav32 inh -3.5 (no result: D1 mod)
CSc1nncc(/C(C)=N\Nc2ccccc2)n1	none (no result: D1 mod)
O=C(CSc1nc2cc3ccccc3cc2[nH]1)Nc1ccc(F)cc1	PostGolgi ctrl 54.7 (no result: D1 mod)
Cc1cccc(OCC(=O)Nc2cc(C)on2)c1	none (no result: PLAP act, PostGolgi ctrl, PostGolgi yeast, D1 mod)
COc1ccc(C2CC(c3ccccc3)Nc3nc(N)nn32)cc1 (stereo not drawn)	hDAT+cocaine 2.5 (no result: D1 mod)
Cc1cc(C)n(-c2ccc(C(=O)NCc3ccc4c(c3)OCO4)cc2)n1	none
COc1ccc(-c2nnc(SCC(=O)Nc3ccccc3)n2C)cc1	none
N#CC(C(=O)C12CC3CC(CC(C3)C1)C2)c1nc2ccccc2[nH]1 (stereo not drawn)	PostGolgi ctrl 73.7
CSCCC1(C(=O)O)NC(c2ccccc2O)C2C(=O)N(C(C)C)C(=O)C21 (stereo not drawn)	hDAT+cocaine -2.6 (no result: D1 mod)
COc1cccc(CNc2cnc3ccccc3c2)c1O	Cav32 inh -4.5 (no result: PLAP act, PostGolgi ctrl, PostGolgi yeast, D1 mod)
Cn1c(=O)c2c(nc(Br)n2C)n(C)c1=O	D1 mod -1.6
Nc1c(C(=O)C2CC2)sc2nc(-c3ccccc3)cc(C(F)(F)F)c12	Cav32 inh -6.2 (no result: PLAP act, PostGolgi ctrl, PostGolgi yeast, D1 mod)
COc1cc(C(C)=O)ccc1OCC(=O)c1cc(C)n(C2CC2)c1C	none
Cc1ccc(-n2ncc3c(N4CCCC4)ncnc32)c(C)c1	PostGolgi ctrl 33 (no result: PLAP act, D1 mod)
CCCN(CCC)S(=O)(=O)c1ccc(C(=O)Nc2nnc(-c3cc(OC)cc(OC)c3)o2)cc1	PLAP act 2 (no result: D1 mod, hDAT+cocaine, Cav32 inh)
CC1=C(C)CS(=O)N(c2ccc(S(N)(=O)=O)cc2)C1 (stereo not drawn)	Cav32 inh -7.2
O=C(CSc1n[nH]c(-c2ccc(S(=O)(=O)NC3CCCCC3)cc2)n1)N1CCCC1	PostGolgi ctrl 32
CCN1C(=O)c2cccc3c(NC(=O)c4ccc(S(=O)(=O)N5CCOCC5)cc4)ccc1c23	hDAT+cocaine 3.7
CC1CCCC(C)N1CCNC(=O)CCn1nc(-c2ccccc2)ccc1=O (stereo not drawn)	none (no result: hDAT+cocaine, Cav32 inh)
CC(=O)N1CCN2C(=O)C1CCCC(=O)c1cc(C)ccc12 (stereo not drawn)	none (no result: PLAP act, PostGolgi ctrl, PostGolgi yeast, D1 mod)
Cc1cc(C)cc(N2C(=O)C3C4C=CC(C4)C3C2=O)c1 (stereo not drawn)	none (no result: D1 mod)
O=C(c1ccc(F)cc1)C(CN1CCOCC1)c1ccccc1 (stereo not drawn)	PostGolgi ctrl 55.1
CCC(C)(C)C(=O)Nc1ncc(S(=O)(=O)c2ccc([N+](=O)[O-])cc2)s1	Cav32 inh -5.2 (no result: D1 mod)
CCCn1c(CN2CCN(c3cccc(Cl)c3)CC2)nc2c1c(=O)n(C)c(=O)n2C	Cav32 inh -4.8
CC(C)(C)S(=O)c1cccs1 (stereo not drawn)	none (no result: D1 mod)
Cc1ccc(Cn2c(C(C)Nc3nc(C)cs3)nc3cc(Cl)c(Cl)cc32)cc1 (stereo not drawn)	none (no result: PLAP act, PostGolgi ctrl, PostGolgi yeast, D1 mod)
CCOc1ccc(NC(=O)CSc2nnc(Cc3cccn3C)n2-c2ccc(F)cc2)cc1	Cav32 inh -7.4
COc1ccc(N(Cc2cc3ccc(C)cc3[nH]c2=O)C(=O)c2ccco2)cc1	none
Fc1c(F)c(C(F)(F)F)c(F)c(F)c1N/N=C\c1cccs1	none (no result: D1 mod)
CC(C)(C)OC(=O)NCCc1nnc(SCc2ccc(Cl)cc2)o1	none (no result: D1 mod)
Cc1ccc(C(=O)NC(N2CCCC2)C(Cl)(Cl)Cl)cc1 (stereo not drawn)	none (no result: D1 mod)
CCC(=O)N1CCc2cc(S(=O)(=O)NC(CC(C)C)C(=O)N3CCc4ccccc43)ccc21 (stereo not drawn)	none
CCc1cc2c(=O)c(-c3nc4ccccc4n3C)c(C)oc2c(CN2CCN(CCO)CC2)c1O	PostGolgi yeast 52.0
CN(C(=O)Nc1ccc(Cl)cc1Cl)[C@H]1c2cc(Br)ccc2OC[C@H]1CO	PostGolgi ctrl 81 (no result: D1 mod)
COC(=O)CNC(=O)CN1C(=O)N(c2ccc(Cl)cc2)C(N(O)C(=O)Nc2ccc(Cl)cc2)C1(C)C (stereo not drawn)	none (no result: D1 mod)
COc1ccc(OC)c(C(=O)COC(=O)CNC(=O)C2CCCCC2)c1	none
COc1cc2[nH]c(=S)n(NC(=O)CC(C)C)c(=O)c2cc1OC	none
C#CCNC(=O)C1=C[C@H](c2cn(C(C)=O)c3ccccc23)C[C@H](OCc2ccc(CO)cc2)O1	none (no result: PLAP act, PostGolgi ctrl, PostGolgi yeast, D1 mod)
CC(C)(C)c1ccc(CN(Cc2ccccc2)C(c2ccccn2)c2nnnn2C(C)(C)C)cc1 (stereo not drawn)	none (no result: D1 mod)
CC(C)(C)c1ccc(Cn2nnc3c(=O)[nH]c(C4CCN(C(=O)Cc5cccs5)CC4)nc32)cc1	hDAT+cocaine 3.3
Cc1ccc(NC(=S)NC(NC(=O)c2ccccc2C)C(Cl)(Cl)Cl)c(C)c1 (stereo not drawn)	Cav32 inh -7.1 (no result: D1 mod)
COc1ccc(C(c2sc3ncnn3c2O)N2CC(C)OC(C)C2)cc1OC (stereo not drawn)	none (no result: PLAP act, D1 mod)
Cc1ccc(S(=O)(=O)NC2CCCC(C(=O)O)C2)cc1 (stereo not drawn)	none
O=C(Nc1ccc(Br)cc1Cl)Nn1cnnc1	PostGolgi ctrl 34 (no result: D1 mod)
Cc1oc2c(CN(C)C)c(O)ccc2c(=O)c1-c1ccc2ccccc2n1	PostGolgi ctrl 35.4
CCOc1ccc(C(C)=O)cc1CSc1nnc(-c2cccs2)n1CC1CCCO1 (stereo not drawn)	none
COc1ccc(NC(=S)NNC(=O)OC(C)(C)C)cc1OC	PLAP act 2.5 (no result: D1 mod)
CNC(CC(C)C)C(=O)NC1C(=O)NC(CC(N)=O)C(=O)NC2C(=O)NC3C(=O)NC(C(=O)NC(C(=O)O)c4cc(O)cc(O)c4-c4cc3ccc4O)C(O)c3ccc(c(Cl)c3)Oc3cc2cc(c3OC2OC(CO)C(O)C(O)C2OC2CC(C)(N)C(O)C(C)O2)Oc2ccc(cc2Cl)C1O (stereo not drawn)	none (no result: PLAP act, PostGolgi ctrl, PostGolgi yeast, D1 mod, Cav32 inh)
C=CCn1c(O)c(N=NC(=O)c2ccc3c(c2)OCO3)c2ccccc21	none (no result: D1 mod)
CCCCN(CCCC)C(=O)c1nsnc1-c1ccccc1O	none (no result: D1 mod)
O=C(CCN1C(=O)c2ccccc2C1=O)N1CCN(Cc2ccccc2)CC1	none (no result: PLAP act, PostGolgi ctrl, PostGolgi yeast)
O=[N+]([O-])c1ccc2c(c1)C(N1CCOCC1)/C(=C/COc1ccc3ccccc3c1Br)O2 (stereo not drawn)	none (no result: D1 mod)
COc1ccc(NC(C)C(=O)Nc2ccc(C(C)(C)C)cc2)cc1Cl (stereo not drawn)	PostGolgi ctrl 34, Cav32 inh -6 (no result: D1 mod)
Cn1c(-c2ccc(F)cc2)cnc1NCc1ccccc1	D1 mod -3.4
CC1CCCN(Cc2cnc(Cl)s2)C1 (stereo not drawn)	PostGolgi ctrl 41 (no result: D1 mod, Cav32 inh)
CC(=O)c1ccc(OCC(O)CN2CCN(c3ccccn3)CC2)cc1 (stereo not drawn)	none
OC(COCc1cccs1)CN1CCN(c2ccccn2)CC1 (stereo not drawn)	none (no result: D1 mod)
COc1ccccc1-c1c(C(F)(F)F)oc2cc(OC(=O)c3ccccc3[N+](=O)[O-])ccc2c1=O	PostGolgi ctrl 31.0 (no result: D1 mod)
Cc1ccc(SCCNS(=O)(=O)c2ccc(F)cc2)cc1	PostGolgi ctrl 48, Cav32 inh -8.7
